# Source: the supplement of paper PMC6555819
# Legend:
# Assay in all cases: PBM binding z-score (relative to random genomic background probes); higher = stronger binding; sequences stand for … in GC…GCGATTGACAGCGTAGAATGAAGG
# [1] = tested on: RARb homodimer (NR concentration 270 nM)
# Procedure, shortened: (§1)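 Custom Agilent 4×180K protein-binding microarrays carried double-stranded probes. Their 34-nt variable regions held direct-repeat seeds, single-nucleotide variants, half-site ablations and random human genomic background sequences. Arrays were incubated 1 h with ligand-free nuclear receptor dimers in PBS pH 7.4, 2% milk, 0.02% Triton X-100, 1 mM DTT, 0.2 mg/mL BSA and 0.4 mg/ml salmon testes DNA. Antibodies against each partner (one per run) detected binding, and scanned fluorescence was regression-normalized. Binding z-scores use random background probes as reference.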
# [2] = tested on: RARg:RXRa (NR concentration 270 nM, RXRa partner concentration 90 nM)
# Procedure, shortened: as §1
# [3] = tested on: RARg homodimer (NR concentration 270 nM)
# Procedure, shortened: as §1
# [4] = tested on: RXRa DBDmut IVT, anti-RXR (DBD mutation: RXRa K156A/R161A, NR concentration 90 nM)
# Procedure, shortened: as §1
# [5] = tested on: RXRa homodimer (NR concentration 180 nM)
# Procedure, shortened: as §1
# [6] = tested on: THRa:RXRa (NR concentration 90 nM, RXRa partner concentration 90 nM)
# Procedure, shortened: as §1
# [7] = tested on: THRa homodimer (NR concentration 90 nM)
# Procedure, shortened: as §1
# [8] = tested on: VDR homodimer (NR concentration 270 nM)
# Procedure, shortened: as §1
Sequence,PBM binding z-score [1],PBM binding z-score [2],PBM binding z-score [3],PBM binding z-score [4],PBM binding z-score [5],PBM binding z-score [6],PBM binding z-score [7],PBM binding z-score [8]
GCTCGGAGGACAAGGTCATAGCTTTGTCCGTAGA,3.41,4.23,3.99,1.8,4.34,3.56,2.14,2.26
CGTACTGGGCCAAAGGTCATTGATTCCAATGCTC,4.66,5.89,4.65,1.3,6.26,3.6,0.976,2.28
TCTAGTTGGTGAAAGGTCACACACTCGAAATGCG,4.86,6.24,5.72,1.95,7.42,3.97,2.01,2.58
AGGATGAGGTTATTAAGATCAGGGAATTGCGGTC,1.49,1.41,1.1,1.78,1.9,2.24,1.47,1.97
ATCTCTTGGTAAGACTCAGTTCAGTGAAGAACGC,0.908,0.084,0.186,0.852,-0.0369,0.736,1.13,1.76
GCGACTGGGGCAAAGCAGTTTACCATAAGGTTGG,0.187,0.073,0.187,0.0079,-0.0226,0.718,-0.284,-0.185
AGTCAAAGTTCACTAGGAAACGTAAGATTCAGCT,3.48,4.86,5.62,3.98,3.71,1.3,-0.55,3.64
AGTCAAAGTTCAGGACGAGGTAACGCAAAGCACG,3.22,4.76,4.54,2.81,3.06,3.75,1.73,1.73
AGAACGAGGGCACGCTCAGTTGATAGCAGAGTAG,1.02,1.9,2.25,1.94,1.28,1.82,-0.0296,0.752
TCATATAGGTAATACAGTTGAAAGTCGGCATCTA,0.353,0.792,0.493,1.96,1.26,0.327,0.576,0.467
GCTGCTAGGTCAACTAATGGTCAGCTAAAGCTCG,3.51,5.28,5.52,1.38,2.65,2.74,0.777,-0.0577
ATCTCTAGGTAAGACTTAGTTCAGTGAAGAACGC,1.05,0.21,0.357,0.325,0.128,0.798,0.858,0.617
TCTGCTAGGTCAACGATGGTCAGGTAATCTGCTA,3.36,4.2,5.52,1.12,3.11,3.09,1.34,-0.177
TCTTGTAGATCAGTAGGTTAAGAAAGCTGGCCAA,0.381,-0.0974,-0.231,0.997,0.365,0.204,0.0296,0.104
AGAATGAGGTTATTAAGATTAGGGAATTGCGGTC,0.809,1.27,0.836,2,1.72,2.05,0.933,1.29
ATCTCTAGGTAAAGATATTTCAGTGAATGCAAAT,-0.275,0.202,0.289,-0.0383,0.125,0.524,0.252,-0.0481
AATACAGGGTCACTAGGCCAAAGTAGGTACGAAT,3.62,5.16,4.42,2.71,5.98,3.48,1.09,2.19
CGTCCAAGGTCAGTAGGTCAGTGAAAGCGACGTG,4.74,5.95,6.1,2.72,4.05,3.35,1.74,1.94
CCGAGTAGGTTATGGGGCAATCAGGCAACGGTGA,1.16,0.738,0.689,-0.315,0.867,0.602,0.263,0.0803

Sequence,PBM binding z-score [1],PBM binding z-score [2],PBM binding z-score [3],PBM binding z-score [4],PBM binding z-score [5],PBM binding z-score [6],PBM binding z-score [7],PBM binding z-score [8]
TCGAGTAGGTTACCAATGGGGAATTCAGCTTTCT,-0.273,0.258,-0.0594,0.599,0.509,-0.0396,-1.08,-0.782
CGAACGAGGGCATGAGTTGATGGCAAATGCCGAT,0.659,1.25,1.6,2.05,0.973,1.08,-0.389,1.31
GGAACGAGGGTATTCGAGTTGATAGCATGGCGAT,-0.529,-0.0783,0.118,0.869,0.0441,1.82,-1.03,0.63
CGAACGAGGGCATGAGTTGATAGCAAATGCCGAT,0.843,1.54,2,2.58,1.17,1.48,-0.132,2.02
CCTTACGGGTCACGAGGTTATATCACGACGAGCG,3.93,6.16,5.48,1.94,7.11,3.77,1.34,2.09
CCTACTGGGCCATTCACAGGTCATTGATCATATG,2.72,2.69,1.66,0.46,1.34,2.01,0.728,1.17
CGAACTAGGTCACAGAGGTCAAAGTCCGTGCGTA,5.38,7.57,7.52,3.54,8.15,4.58,2.83,6.98
ATCTCTAGGCAACCAAGTTCAGTGAATGCCGAAC,1.25,0.473,0.591,0.688,0.505,0.9,-0.255,2.3
ATCTCTAGGTGAAGTTCAGTGAAAGATCGATAGA,1.53,1.3,1.46,0.512,0.437,1.19,0.0183,0.509
CCGACTGGGGCAGAAAGGTAACCATACCATCCGG,0.454,0.234,0.586,-1.12,0.166,0.0799,-0.606,-0.291
ACTAGCAGGCCAAGTTTGGGACACTCAAACAAAG,0.289,0.191,0.555,-0.499,-0.592,1.45,0.404,-0.549
ATATGTACGTTATCGGGTCATTCAGTTTGCGCAT,2.25,2.06,1.64,1.78,2.34,3.26,2.69,4.2
CAAACTAGGTCAAGGTCCAAGTCGGTTTGTGCCA,3.59,3.87,5.33,1.76,3,3.18,1.67,1.7
GCTTACGGGCCAAAGGTTATAGCATGAATAGAAT,1.29,2.77,1.04,0.36,3.01,1.58,-0.515,-0.0468
TCAGAAAGGTGAAGGTAACTCAGGTACGCAGTCG,2.08,2.32,2.52,1.64,2.41,2.01,0.472,0.477
AGTCAAAGTTCACCTAGGTAACGTAAGATATGCT,4.16,5.65,6.29,4.26,4.86,3.51,0.406,3.86
GCGACTGGGGCAAAGCAGGCTACCATAAGGTTGG,0.228,0.143,0.207,-0.628,0.0152,1.59,-0.688,-0.862
ACAGACAGGTGATGAAGGTTACTCAGGCTATCAT,1.16,0.777,0.687,0.104,0.748,0.904,0.139,0.291
TTATATAGGTAAATGCTAGGTGAAAGTCCGATCT,0.66,0.442,0.423,0.585,0.781,1.62,0.619,0.705

Sequence,PBM binding z-score [1],PBM binding z-score [2],PBM binding z-score [3],PBM binding z-score [4],PBM binding z-score [5],PBM binding z-score [6],PBM binding z-score [7],PBM binding z-score [8]
TCGAGTAGGTTAGGGGCATTCATAATGGCGTCGA,0.847,0.406,0.583,0.422,0.801,0.804,0.251,0.868
TCTGCTAGATCAACGATGGTCAGCTAATCTGCTA,-0.588,-0.514,-0.512,-0.127,-0.276,-0.945,-1.71,-1.45
CCTATTTGGTCAGGAGGTCACACACCGGATATGA,4.24,5.12,4.67,1.25,5.03,3.54,2.66,2.61
ACTTGCGGGTCAACGAGGTTATAGCACGCGTATA,3.37,5.21,4.88,2.41,5.33,3.81,1.31,3.69
ATATGTAGGTTAGCTGGGATCATTCAGACTAGGC,0.428,0.559,0.765,0.0124,0.95,1.95,-0.1,0.36
AGAATGAGGTTACCACAGATCAGGGAAACGCTTG,0.855,2,1.62,1.24,2.61,2.93,0.878,0.395
AGTCAAAGTTCAGGACGAGGGAACGTAAAGCACG,2.88,4.2,4.74,3.07,2.87,2.44,0.19,1.74
TGAATGAGGTTATAACATCAGGGAACGTTGCAAA,-0.0288,1.33,0.791,0.901,2.09,1.78,-0.00143,0.537
TCATATAGGCAATACAGGTGAAAGTCGGCATCTA,0.329,0.188,0.134,1.25,0.668,0.629,-0.127,-0.277
CCTAGTTGGTCAGGAGGTCACACAGCGGATATGA,4.13,5.36,4.51,1.06,4.73,3.66,2.76,3.13
ATCCCTAGGTAACCAAGTTCAGTGAATGCCGAAC,1.97,0.484,0.374,0.841,0.841,1.79,1.02,2.77
AGTCACAGTTCACTAGGTAACGTAAGATTCAGCT,1.19,2.17,2.07,2.64,1.74,1.34,0.333,1.8
ACTAGCAGGCCAAGCGTCACTCAAGATTAGTCCG,-0.0548,-0.358,0.0982,-0.131,-0.281,-0.489,-0.737,-1.26
CGTCCAAGGTCATAGGACGTCAGTGAAGACAGAT,3.37,5.58,5.4,3.74,5.36,3.83,2.24,3.01
TAGCCTAGGTCATGCGGACCAGTATAGTGTCGGC,2.76,3.99,4.25,0.668,3.05,2.84,1.12,-0.0352
CCTAGCAGGCCAAACTGGGTCACTCAAGGCTTGA,2.17,1.16,1.51,0.301,0.807,3.68,0.159,-0.107
ACTATTAGTTGCCTTAGGGCAACCGATACGACGC,0.893,0.429,0.732,0.351,0.447,1.46,0.815,0.176
TTACTAAGGTGAGCTGAGGTCGTTGATCCAACTC,1.96,1.39,1.38,0.464,1.52,4.79,2.51,2.32
